Test results reported in PubChem BioAssay AID602441 (National Center for Advancing Translational Sciences (NCATS), 2012).
The campaign covered roughly 1,300 compounds. Fewer than 10 were called active. Not shown: some 9% with an inconclusive outcome. Calls come from the whole dose curve; as a rule, active = well fitted curve in the direction sought with a large enough effect; inconclusive = small, poorly fitted or top-dose-only effect, or another doubt; inactive = no such curve, though single readings can be large or run the other way. Only a sample is shown. Entries that show only a call come without a potency.

assay: qHTS for antagonists of the Thyroid Stimulation Hormone Receptor: Hit Validation in Parental Cell Line; settings: parental HEK293 cells lacking TSHR, counter-screen; series mostly up to 56.9 µM
Description: The thyroid-stimulating hormone receptor (TSHR) is a member of the 7 trans-membrane-spanning receptor (7TMR) family of cell surface receptors. TSHR-mediated hyperthyroidism is important in thyroid pathology. The development of small molecule antagonists of TSHR may lead to therapeutic approaches for TSHR-mediated hyperthyroidism caused by constitutively activating mutations or stimulating auto-antibodies associated with Graves' disease. Graves' disease is the leading cause of hyperthyroidism and is caused by autoantibodies that stimulate TSHR (TsAbs) causing thyroid growth and unregulated overproduction of thyroid hormones and existing treatments have liabilities (agranulocytosis). In addition, TSHRs are known to be expressed in multiple extrathyroidal tissues including bone, brain, kidney, testis, fat and cells of the immune system but the role of the TSHR in these tissues is not clear. Therefore, TSHR antagonists/inverse agonists could be used as probes of extrathyroidal TSHR function. Finally, TSHR inverse agonists, which are a subclass of antagonists that inhibit agonist-independent (or basal or constitutive) TSHR signaling, could be used to inhibit TSH-independent signaling in patients with recurrent or metastatic thyroid cancer who are receiving thyroid hormone to suppress TSH.
In collaboration between scientist from the NCGC and the NIDDK, a miniaturized HTRF high-throughput screen was developed. It's a cell based assay, where an anti cAMP antibody contains a fluorescent cryptate tag (excitation 337 nm; emission 620 nm) and the acceptor is cAMP-d2 (excitation 620 nm; emission 665 nm). When antibody and cAMP-d2 interact and are excited by a 337 nm light, a FRET occurs resulting in emission at 665 nm. The assay is competition between cAMP-d2 and cAMP (from the cell lysate). The homogeneous protocol allows for one step dispense after stimulation that is automation friendly. This is a hit validation assay in a counterscreen using parental HEK 293 cells lines.
NIH Chemical Genomics Center [NCGC]
NIH Molecular Libraries Probe Centers Network [MLPCN]
Assay Provider: Marvin Gershengorn, NIDDK
An anti cAMP antibody contains a fluorescent cryptate tag (excitation 337 nm; emission 620 nm) and the acceptor is cAMP-d2 (excitation 620 nm; emission 665 nm). When antibody and cAMP-d2 interact and are excited by a 337 nm light, a FRET occurs resulting in emission at 665 nm. The assay is competition between cAMP-d2 and cAMP (from the cell lysate). The homogeneous protocol allows for one step dispense after stimulation that is automation friendly. This assay uses parental HEK-EM 293 cells

| SMILES | Potency |
| --- | --- |
| CCOc1ccc(-c2csc(/C(C#N)=C\c3ccc(O)c([N+](=O)[O-])c3)n2)cc1 | inactive |
| COc1cccc(-c2nc(CS(=O)(=O)CC(=O)NC3CCCCCC3)c(C)o2)c1 | inactive |
| COC(=O)c1ccc(COc2cc(O)c3c(c2)OC(C)(C)CC3=O)cc1 | inactive |
| COc1ccc(C2=NS(=O)(=O)N(C)C(C(=O)Nc3ccc4c(c3)OCO4)=C2)cc1OC | inactive |
| O=C(Nc1ccc(N=Nc2ccccc2)cc1)c1ccccc1Cl | inactive |
| O=S(=O)(Nc1cccnc1)c1cc(Cl)ccc1Cl | inactive |
| CCCC(=O)N(C1CC(C)C(C#N)(C#N)C1(C#N)C#N)N(C)C (stereo not given) | inactive |
| CS(=O)(=O)c1ccc(C(=O)OCC(=O)NC(=O)C2CCCCC2)cc1[N+](=O)[O-] | inactive |
| COCC1CCCCN1C(=O)C1CCN(c2nc(-c3ccccc3)nc3c2CCC3)CC1 (stereo not given) | inactive |
| COc1ccc(CNC(=O)C(c2ccco2)N(C(=O)c2snc(C(N)=O)c2N)c2cccc(OC)c2)cc1 (stereo not given) | inactive |
| Cc1ccc(C2(c3ccc(C)cc3)CC2C(=O)Nc2ccc([N+](=O)[O-])cc2O)cc1 (stereo not given) | inactive |
| Cc1ccccc1Oc1cc(-n2ncc(Cl)c(Cl)c2=O)ncn1 | inactive |
| O=C(Nc1ccc(Br)cc1)c1cccc(S(=O)(=O)Nc2cnc3ccccc3c2)c1 | inactive |
| O=C(Nc1ccn(Cc2ccccc2F)n1)c1ccc(COc2ccccc2Cl)cc1 | inactive |
| COc1cccc(COc2cc3ccccc3nc2C)c1 | inactive |
| O=C(COc1ccccc1/C=C1\SC(=S)NC1=O)Nc1ccc(F)cc1 | inactive |
| Cc1ccc(NC(=O)COc2cccc3c2OC(C)(C)C3)c(O)c1 | inactive |
| Cc1ccc(-c2csc(N(CCO)CCCn3c(C(F)(F)F)nc4ccccc43)n2)cc1 | inactive |
| CCCOc1ccc(-c2cc(C(=O)NCC3CCCO3)c3ccccc3n2)cc1 (stereo not given) | inactive |
| Cc1ccccc1-c1cc(C(=O)Nc2sc(C(=O)OC(C)C)c(C)c2C#N)c2ccccc2n1 | inactive |
| CC(CNC(=O)c1cc(COc2ccc3ncccc3c2)on1)c1ccccc1 (stereo not given) | inactive |
| O=C(Nc1ccc2oc(-c3ccccc3F)nc2c1)c1ccc2c(c1)OCCO2 | inactive |
| O=C(Nc1ccncc1)c1cccc(S(=O)(=O)N2CCc3ccccc32)c1 | inactive |
| N#Cc1c(C(F)(F)F)cc(-c2ccc(Cl)cc2)[nH]c1=O | inactive |
| O=C(Cn1nc(Cc2cccnc2)c2ccccc2c1=O)NCC1COc2ccccc2O1 (stereo not given) | inactive |

| SMILES | Potency |
| --- | --- |
| Clc1ccc2c(c1)-c1nnc(Br)n1-c1ccccc1S2 | inactive |
| COc1ccc(-c2csc3ncnc(N4CCN(S(=O)(=O)c5cccs5)CC4)c23)cc1 | inactive |
| COc1cccc(C(=O)Nc2ccc(NC(=O)C3CCCCC3)nc2)c1 | inactive |
| COc1ccc(NC(=O)c2ccc(-c3ccccc3)cc2)cc1NS(=O)(=O)c1ccc(F)cc1 | inactive |
| Cc1ccc([N+](=O)[O-])cc1S(=O)(=O)Nc1ccc(-c2ccc(N3CCCC3)nn2)cc1 | inactive |
| Fc1ccc(/C=C2\CCCC3=C2Nc2ncnn2C3c2ccc(F)cc2)cc1 (stereo not given) | inactive |
| Cc1cc(=O)[nH]c(SCC(=O)Nc2ccc(Br)cc2)c1C#N | inactive |
| COc1ccc(NS(=O)(=O)c2ccc(N/N=C(\C)c3ccncc3)c([N+](=O)[O-])c2)cc1 | inactive |
| COc1ccc(C(=O)/C(=C\c2ccco2)N2C=CC=CC2=C(C#N)C#N)cc1 | inactive |
| C=CC[C@H](CC(=O)N(CCO)Cc1ccccc1)C(=O)N[C@H](COC(=O)[C@@H](CC=C)Cc1ccc(F)cc1)C(C)(C)C | inactive |
| CN(C)c1ccc(/C=C/c2cc[n+](C)cc2)cc1 | inactive |
| Cc1nc2ncnn2c(N2CCCC(C(=O)Nc3ccccc3Br)C2)c1C (stereo not given) | inactive |
| Cc1ccc(NC(=O)C(C)c2ccc(-c3ccccc3)c(F)c2)cc1 (stereo not given) | inactive |
| CSc1cnn(Cc2ccccc2)c(=O)c1SCc1ccccc1 | inactive |
| CCCCCC/C(C)=C1/SC(=S)NC1=O | inactive |
| Nc1ncc(Br)cc1S(=O)(=O)Nc1cc(C(F)(F)F)cc(C(F)(F)F)c1 | inactive |
| O=C(CNc1ccc(C(F)(F)F)cc1)Nc1cccc(S(=O)(=O)N2CCCC2)c1 | inactive |
| O=c1cc(C(F)(F)F)[nH]c2ccc(OC(F)(F)F)cc12 | inactive |
| Cc1ccc(C)c(C(=O)OCC(=O)Nc2cccc(S(=O)(=O)N3CCCCC3)c2)c1 | inactive |
| O=S(=O)(c1ccc(Cl)cc1)N1CCN(c2ncnc3sccc23)CC1 | inactive |
| CC(NC(=O)c1ccc([N+](=O)[O-])o1)C1CC2CCC1C2 (stereo not given) | inactive |
| Cc1cccc(NC(=O)C2C3CCC4C(CCC32)C4(Cl)Cl)c1 (stereo not given) | inactive |
| O=S(=O)(/N=C(/Nc1cccc2ccccc12)c1ccccc1)c1cccs1 | inactive |
| Cn1c2c(c(=O)n(C)c1=O)C(C(F)(F)F)(C(F)(F)F)N=C(c1ccc(Cl)cc1)N2 | inactive |
| COc1cccc(CN(C)C(=O)c2ccc(Oc3ccccc3)cc2)c1OC | inactive |

| SMILES | Potency |
| --- | --- |
| CCOC(=O)c1c(-c2ccccc2)csc1NC(=O)CSc1nnnn1C | inactive |
| O=c1c2ccccc2nnn1CSc1nnc(-c2cccs2)n1Cc1ccccc1 | inactive |
| COc1ccc(-c2csc(/C(C#N)=C\c3ccc(O)c([N+](=O)[O-])c3)n2)cc1OC | inactive |
| Cc1occc1-c1nnc(SCC(=O)Nc2nc(C(C)(C)C)cs2)o1 | inactive |
| CCOc1ccc2nc(NC(=O)c3ccc(OCC4CCCO4)cc3)sc2c1 (stereo not given) | inactive |
| COC(=O)c1sc(-c2ccc(Cl)cc2)cc1NC(=O)/C=C/C(=O)O | inactive |
| CSc1cccc(NC(=O)C2CCCN(S(=O)(=O)c3ccc(F)cc3)C2)c1 (stereo not given) | inactive |
| Cc1nc2ccc(Nc3nc4cc(S(=O)(=O)N5CCOCC5)ccc4o3)cc2s1 | inactive |
| O=C(O)c1cccc(NC2=C(Cl)C(=O)c3ccccc3C2=O)c1 | inactive |
| Cc1ccc(Oc2cc(NC(=O)CCCn3nc([N+](=O)[O-])cc3C)cc([N+](=O)[O-])c2)cc1 | inactive |
| COCC(C)n1c(COc2ccccc2F)nnc1SCc1c(C)noc1C (stereo not given) | inactive |
| O=C(Nc1nc(-c2cccs2)c(-c2cccs2)s1)C1CCCC1 | inactive |
| NS(=O)(=O)c1ccc(NCc2ccccc2OCc2ccccc2F)cc1 | inactive |
| CC1CCCCN1C(=O)CSCC(=O)Nc1nc(-c2cccs2)cs1 (stereo not given) | inactive |
| N#CC(C#N)=NNc1ccc(S(=O)(=O)N2CCCCC2)cc1 | inactive |
| Cc1ccccc1-n1sc2cc(F)ccc2c1=O | inactive |
| CCn1c(=NC(=O)CSC(C)=O)sc2ccccc21 | inactive |
| COc1ccc(C)cc1-n1nnnc1SCc1cc(=O)n2cc(C)ccc2n1 | inactive |
| CCCCOc1ccc(/C=N/Nc2cc(N3CCOCC3)nc(C)n2)cc1 | inactive |
| C=CCN1C(=O)C(Cc2ccc(OC)cc2)S/C1=N/N=C/c1ccco1 (stereo not given) | inactive |
| CCCc1ccc(-c2c(C)sc(NC(=O)c3ccnn3C)c2C#N)cc1 | inactive |
| CCN(Cc1ccccc1)c1ccc(/C=N/NC(=O)c2cccc(S(=O)(=O)N3CCOCC3)c2)cc1 | inactive |
| Cc1noc(C)c1COc1ccccc1C(=O)N(C)Cc1ccc(C(C)(C)C)cc1 | inactive |
| CC(Oc1ccc(Cl)cc1Cl)C(=O)Nc1cccnc1 (stereo not given) | inactive |
| CC(C)c1ccc(OCC(=O)Nc2cccc3c2CCCC3)cc1 | inactive |

| SMILES | Potency |
| --- | --- |
| CCOC(=O)c1sc(NC(=O)c2cc(-c3ccccc3C)nc3ccccc23)c(C#N)c1C | inactive |
| Cc1sc(N/N=C/c2cccnc2)nc1-c1ccccc1 | inactive |
| C=CC(C)(C)c1c2occc2c(O)c2ccc(=O)oc12 | inactive |
| Cc1cc(C)n(C(=O)/C(C#N)=N/Nc2cc(Cl)cc(Cl)c2)n1 | inactive |
| O=C(Cn1cnc2ccccc21)Nc1ccc2c(c1)OCCCO2 | inactive |
| O=c1[nH]c(-c2ccccc2F)nc2c1sc(=S)n2Cc1ccccc1 | inactive |
| CC(C)(C)c1cc2nc3c(c(=O)n2[nH]1)CN(Cc1ccccc1)C3=O | inactive |
| O=c1cc(-c2ccccc2)nc2c(-c3ccccc3)c(C(F)(F)F)[nH]n12 | inactive |
| O=C(Nc1nc(-c2ccc(S(=O)(=O)N3CCCCCC3)cc2)cs1)c1ccccc1 | inactive |
| Cc1ccc(C)c(S(=O)(=O)N2CCN(C(=O)C3CCN(c4ncnc5sc(C)c(C)c45)CC3)CC2)c1 | inactive |
| O=S(=O)(NCc1csc(-c2ccccc2)n1)c1ccc(Cl)s1 | inactive |
| N#C/C(=N/Nc1ccc(OC(F)(F)F)cc1)C(N)=S | inactive |
| Clc1cc(Cl)c(OCc2nc(-c3ccccn3)no2)cc1Cl | inactive |
| Cc1nn(-c2nc3ccccc3s2)c(N)c1-c1ccccc1 | inactive |
| CCOC(=O)c1cc(C(=O)Nc2sc3c(c2C#N)CCCC3)nn1C | inactive |
| CC1=C(OC(=O)c2ccccc2)C(C)(C)C(c2ccccc2)OC1=O (stereo not given) | inactive |
| Cc1ccc(OCCSc2ncccn2)c(C)c1 | inactive |
| N#C/C(=N\Nc1ccc(S(=O)(=O)N2CCCCCC2)cc1)C(N)=S | inactive |
| O=C(/C=C/c1ccc(Cl)cc1Cl)NCCSCc1ccccc1 | inactive |
| Cc1ccc(OCc2cc(C(=O)NC3CCCCC3)no2)cn1 | inactive |
| CC(=O)c1ccc(N2CCN(C(=S)Nc3ccc(Oc4ccccc4)cc3)CC2)cc1 | inactive |
| Cc1c(Nc2cc(Cl)c3nonc3c2[N+](=O)[O-])c(=O)n(-c2ccccc2)n1C | inactive |
| Cc1ccc(C2=NS(=O)(=O)N(C)C(C(=O)NCc3ccc(F)cc3)=C2)cc1 | inactive |
| Cc1ccc(-c2csc(NC(=O)c3ccc4c(=O)n5c(nc4c3)CCCCC5)n2)cc1 | inactive |
| N#C/C(=C(/O)COC(=O)c1ccc(C#N)cc1)c1nc2ccccc2s1 | inactive |
